Reference: PubChem BioAssay (NCI)
The panel holds about 79,000 compounds, 15% with a hit somewhere; the sample as a whole holds those more often. Unmarked numbers belong to inactive results. Active and inactive are the calls of the source. Cut-off read from the data, not from the text of the source: active = growth inhibition above about 70%; inactive = the rest.

How the values were obtained:
[1] = NCI Yeast Anticancer Drug Screen. Data for the rad52 strain (AID 147);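 note: 0% = growth of vehicle-treated control cultures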; details: S. cerevisiae rad52 mutant growth inhibition, active compounds read high
Summary of the method: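 DNA repair-defective yeast; compound exposure; growth scored against vehicle controls.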

[2] = NCI Yeast Anticancer Drug Screen. Data for the wt1 strain (AID 149);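 note: 0% = growth of vehicle-treated wt1 cultures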; details: S. cerevisiae wt1 strain (SPY 50644) growth inhibition, active compounds read high
Summary of the method: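 Measured: growth of wt1 yeast under compound versus vehicle treatment, reported as inhibition.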

[3] = NCI Yeast Anticancer Drug Screen. Data for the rad50 strain (AID 155);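 note: 0% = growth of vehicle-only cultures of the same strain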; details: S. cerevisiae rad50 strain growth inhibition, active compounds read high
Summary of the method: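 Growth of the mutant yeast was measured after compound exposure and referenced to vehicle-treated cultures.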

[4] = NCI Yeast Anticancer Drug Screen. Data for the mec2-1 strain (AID 157); details: S. cerevisiae mec2-1 strain, active compounds read high
Summary of the method: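 Growth inhibition is read against vehicle-treated controls after compound exposure of the mec2-1 yeast strain, which is defective in DNA damage repair or cell cycle control.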

[5] = NCI Yeast Anticancer Drug Screen. Data for the rad14 strain (AID 159);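 note: 0% = growth of vehicle-treated control cultures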; details: S. cerevisiae rad14 strain growth inhibition, active compounds read high
Summary of the method: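 Here, inhibition of yeast growth was measured after compound exposure, using a strain with a genetic defect in DNA damage repair and vehicle-treated cultures as the reference.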

[6] = NCI Yeast Anticancer Drug Screen. Data for the sgs1 mgt1 strain (AID 161);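 note: 0% = growth of cultures given vehicle only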; details: S. cerevisiae sgs1 mgt1 strain, active compounds read high
Summary of the method: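 This yeast growth screen uses a strain with defined DNA-repair lesions; compound-treated growth is compared with vehicle-treated growth.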

[7] = NCI Yeast Anticancer Drug Screen. Data for the CLN2oe strain (AID 163);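 note: 0% = growth of vehicle-only control cultures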; details: S. cerevisiae CLN2oe strain, active compounds read high
Summary of the method: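 Compound-treated yeast; growth vs vehicle ctrl = % inhibition. Genetically altered strain (cell-cycle control).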

[8] = NCI Yeast Anticancer Drug Screen. Data for the cln2 rad14 strain (AID 165);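 note: 0% = growth equal to vehicle treated cultures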; details: S. cerevisiae cln2 rad14 strain, active compounds read high
Summary of the method: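 Growth inhibition, relative to vehicle-treated controls, is the read-out. The test organism is a yeast strain with defined genetic alterations, cln2 rad14.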

[9] = NCI Yeast Anticancer Drug Screen. Data for the bub3 strain (AID 167); details: S. cerevisiae bub3 mutant strain, active compounds read high
Summary of the method: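 Whole-cell yeast assay. The mutant strain was incubated with compounds, and growth inhibition was determined by comparison with vehicle-treated cells.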

[10] = NCI Yeast Anticancer Drug Screen. Data for the wt2 strain (AID 169);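 note: 0% = growth of vehicle-treated yeast cultures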; details: S. cerevisiae wt2 strain growth inhibition, active compounds read high
Summary of the method: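 Compound exposure of yeast; growth compared with vehicle controls; inhibition reported.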

[11] = NCI Yeast Anticancer Drug Screen. Data for the sgs1 strain (AID 173);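 note: 0% = growth of vehicle-only control cultures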; details: S. cerevisiae sgs1 mutant, active compounds read high
Summary of the method: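 Compounds applied to genetically altered yeast; growth compared with vehicle-treated cultures to give % inhibition.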

[12] = NCI Yeast Anticancer Drug Screen. Data for the mlh1 rad18 strain (AID 175); details: S. cerevisiae mlh1 rad18 strain growth inhibition, active compounds read high
Summary of the method: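 Cells of a genetically altered yeast strain, deficient in DNA damage repair, were treated with compound. Their growth was then compared with that of vehicle-treated cultures to give inhibition.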

[13] = NCI Yeast Anticancer Drug Screen. Data for the rad18 strain (AID 177); details: S. cerevisiae rad18 mutant growth inhibition, active compounds read high
Summary of the method: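 Compounds are applied to a repair-deficient yeast strain, and growth is compared with that of vehicle-treated cultures to give percent inhibition.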

[14] = NCI Yeast Anticancer Drug Screen. Data for the mlh1 strain (AID 171);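 note: 0% = growth of vehicle-treated control cultures of the same strain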; details: S. cerevisiae mlh1 strain growth inhibition, active compounds read high
Summary of the method: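 Compounds are applied to a genetically altered yeast strain, and its growth is compared with that of vehicle-treated cultures to give percent inhibition.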

[15] = at 5.0 µM (retest, dose inferred, filed as 0.5)
[16] = at 50.0 µM (retest, dose inferred, filed as 5.0)

## On1cnc(=S)c2[nH]cnc21
[1]; at 1.2 µM
  growth inhibition: -28%
[1]; at 3.7 µM
  growth inhibition: -27%
[1]; at 11.0 µM
  growth inhibition: -29%
[1]; at 33.0 µM
  growth inhibition: -26%
[1]; at 100.0 µM
  growth inhibition: -35%
[2]; at 1.2 µM
  growth inhibition: -31%
[2]; at 3.7 µM
  growth inhibition: -33%
[2]; at 11.0 µM
  growth inhibition: -30%
[2]; at 33.0 µM
  growth inhibition: -39%
[2]; at 100.0 µM
  growth inhibition: -42%
[3]; at 1.2 µM
  growth inhibition: -63%
[3]; at 3.7 µM
  growth inhibition: -33%
[3]; [15]
  growth inhibition: 24%
[3]; at 11.0 µM
  growth inhibition: -65%
[3]; at 33.0 µM
  growth inhibition: -62%
[3]; [16]
  growth inhibition: 74% (active)
[3]; at 50.0 µM
  growth inhibition: -7.05%
[3]; at 100.0 µM
  growth inhibition: -55%
[4]; at 1.2 µM
  growth inhibition: 31%
[4]; at 3.7 µM
  growth inhibition: 9%
[4]; [15]
  growth inhibition: 15%
[4]; at 11.0 µM
  growth inhibition: 11%
[4]; at 33.0 µM
  growth inhibition: -2%
[4]; [16]
  growth inhibition: 99% (active)
[4]; at 50.0 µM
  growth inhibition: 1.85%
[4]; at 100.0 µM
  growth inhibition: -1%
[5]; at 1.2 µM
  growth inhibition: -32%
[5]; at 3.7 µM
  growth inhibition: -26%
[5]; at 11.0 µM
  growth inhibition: -34%
[5]; at 33.0 µM
  growth inhibition: -28%
[5]; at 100.0 µM
  growth inhibition: -14%
[6]; [15]
  growth inhibition: 36%
[6]; [16]
  growth inhibition: 100% (active)
[6]; at 50.0 µM
  growth inhibition: 9.3%
[7]; at 1.2 µM
  growth inhibition: 23%
[7]; at 3.7 µM
  growth inhibition: 9%
[7]; at 11.0 µM
  growth inhibition: -10%
[7]; at 33.0 µM
  growth inhibition: 19%
[7]; at 100.0 µM
  growth inhibition: 11%
[8]; [15]
  growth inhibition: 13%
[8]; [16]
  growth inhibition: 97% (active)
[8]; at 50.0 µM
  growth inhibition: 1.85%
[9]; at 1.2 µM
  growth inhibition: -29%
[9]; at 3.7 µM
  growth inhibition: -6%
[9]; [15]
  growth inhibition: 17%
[9]; at 11.0 µM
  growth inhibition: -17%
[9]; at 33.0 µM
  growth inhibition: -3%
[9]; [16]
  growth inhibition: 99% (active)
[9]; at 50.0 µM
  growth inhibition: -6.65%
[9]; at 100.0 µM
  growth inhibition: -8%
[10]; at 1.2 µM
  growth inhibition: 2%
[10]; at 3.7 µM
  growth inhibition: -6%
[10]; at 11.0 µM
  growth inhibition: -11%
[10]; at 33.0 µM
  growth inhibition: -4%
[10]; at 100.0 µM
  growth inhibition: -19%
[11]; at 1.2 µM
  growth inhibition: -22%
[11]; at 3.7 µM
  growth inhibition: -26%
[11]; at 11.0 µM
  growth inhibition: -16%
[11]; at 33.0 µM
  growth inhibition: -44%
[11]; at 100.0 µM
  growth inhibition: -32%
[12]; [15]
  growth inhibition: 60%
[12]; [16]
  growth inhibition: 98% (active)
[12]; at 50.0 µM
  growth inhibition: 7.7%
[13]; at 1.2 µM
  growth inhibition: -40%
[13]; at 3.7 µM
  growth inhibition: -33%
[13]; at 11.0 µM
  growth inhibition: -55%
[13]; at 33.0 µM
  growth inhibition: -61%
[13]; at 100.0 µM
  growth inhibition: -67%

## C/C(=N\NC(=S)NNC(=S)N(C)c1ccccc1)c1ccccn1
[1]; at 1.2 µM
  growth inhibition: 9%
[1]; at 3.7 µM
  growth inhibition: 40%
[1]; at 11.0 µM
  growth inhibition: 97% (active)
[1]; at 33.0 µM
  growth inhibition: 98% (active)
[1]; at 100.0 µM
  growth inhibition: 83% (active)
[2]; at 1.2 µM
  growth inhibition: -4%
[2]; at 3.7 µM
  growth inhibition: 46%
[2]; at 11.0 µM
  growth inhibition: 97% (active)
[2]; at 33.0 µM
  growth inhibition: 98% (active)
[2]; at 100.0 µM
  growth inhibition: 86% (active)
[3]; at 1.2 µM
  growth inhibition: -9%
[3]; at 3.7 µM
  growth inhibition: 37%
[3]; [15]
  growth inhibition: -19%
[3]; at 11.0 µM
  growth inhibition: 97% (active)
[3]; at 33.0 µM
  growth inhibition: 97% (active)
[3]; [16]
  growth inhibition: 98% (active)
[3]; at 50.0 µM
  growth inhibition: 87% (active)
[3]; at 100.0 µM
  growth inhibition: 83% (active)
[4]; at 1.2 µM
  growth inhibition: 18%
[4]; at 3.7 µM
  growth inhibition: 25%
[4]; [15]
  growth inhibition: 10%
[4]; at 11.0 µM
  growth inhibition: 98% (active)
[4]; at 33.0 µM
  growth inhibition: 99% (active)
[4]; [16]
  growth inhibition: 99% (active)
[4]; at 50.0 µM
  growth inhibition: 90.5% (active)
[4]; at 100.0 µM
  growth inhibition: 82% (active)
[5]; at 1.2 µM
  growth inhibition: -6%
[5]; at 3.7 µM
  growth inhibition: 71% (active)
[5]; at 11.0 µM
  growth inhibition: 97% (active)
[5]; at 33.0 µM
  growth inhibition: 98% (active)
[5]; at 100.0 µM
  growth inhibition: 79% (active)
[6]; [15]
  growth inhibition: 0%
[6]; [16]
  growth inhibition: 98% (active)
[6]; at 50.0 µM
  growth inhibition: 88.5% (active)
[7]; at 1.2 µM
  growth inhibition: 17%
[7]; at 3.7 µM
  growth inhibition: 13%
[7]; at 11.0 µM
  growth inhibition: 97% (active)
[7]; at 33.0 µM
  growth inhibition: 98% (active)
[7]; at 100.0 µM
  growth inhibition: 79% (active)
[9]; at 1.2 µM
  growth inhibition: -17%
[9]; at 3.7 µM
  growth inhibition: 21%
[9]; [15]
  growth inhibition: 82% (active)
[9]; at 11.0 µM
  growth inhibition: 97% (active)
[9]; at 33.0 µM
  growth inhibition: 97% (active)
[9]; [16]
  growth inhibition: 98% (active)
[9]; at 50.0 µM
  growth inhibition: 87.2% (active)
[9]; at 100.0 µM
  growth inhibition: 83% (active)
[10]; at 1.2 µM
  growth inhibition: 9%
[10]; at 3.7 µM
  growth inhibition: 22%
[10]; at 11.0 µM
  growth inhibition: 97% (active)
[10]; at 33.0 µM
  growth inhibition: 99% (active)
[10]; at 100.0 µM
  growth inhibition: 90% (active)
[14]; at 1.2 µM
  growth inhibition: 21%
[14]; at 3.7 µM
  growth inhibition: 41%
[14]; at 11.0 µM
  growth inhibition: 97% (active)
[14]; at 33.0 µM
  growth inhibition: 98% (active)
[14]; at 100.0 µM
  growth inhibition: 83% (active)
[11]; at 1.2 µM
  growth inhibition: 13%
[11]; at 3.7 µM
  growth inhibition: 64%
[11]; at 11.0 µM
  growth inhibition: 98% (active)
[11]; at 33.0 µM
  growth inhibition: 98% (active)
[11]; at 100.0 µM
  growth inhibition: 88% (active)
[12]; [15]
  growth inhibition: 27%
[12]; [16]
  growth inhibition: 99% (active)
[12]; at 50.0 µM
  growth inhibition: 84.5% (active)
[13]; at 1.2 µM
  growth inhibition: 16%
[13]; at 3.7 µM
  growth inhibition: 31%
[13]; at 11.0 µM
  growth inhibition: 98% (active)
[13]; at 33.0 µM
  growth inhibition: 98% (active)
[13]; at 100.0 µM
  growth inhibition: 83% (active)

## Cc1cc(O)c2c(c1)C(=O)C=C(Br)C2=O
[1]; at 1.2 µM
  growth inhibition: 38%
[1]; at 3.7 µM
  growth inhibition: 76% (active)
[1]; at 11.0 µM
  growth inhibition: 98% (active)
[1]; at 33.0 µM
  growth inhibition: 98% (active)
[1]; at 100.0 µM
  growth inhibition: 94% (active)
[2]; at 1.2 µM
  growth inhibition: -1%
[2]; at 3.7 µM
  growth inhibition: -2%
[2]; at 11.0 µM
  growth inhibition: 6%
[2]; at 33.0 µM
  growth inhibition: 98% (active)
[2]; at 100.0 µM
  growth inhibition: 96% (active)
[3]; at 1.2 µM
  growth inhibition: 38%
[3]; at 3.7 µM
  growth inhibition: 71% (active)
[3]; at 11.0 µM
  growth inhibition: 97% (active)
[3]; at 33.0 µM
  growth inhibition: 99% (active)
[3]; at 100.0 µM
  growth inhibition: 94% (active)
[4]; at 1.2 µM
  growth inhibition: 40%
[4]; at 3.7 µM
  growth inhibition: 67%
[4]; at 11.0 µM
  growth inhibition: 94% (active)
[4]; at 33.0 µM
  growth inhibition: 99% (active)
[4]; at 100.0 µM
  growth inhibition: 98% (active)
[5]; at 1.2 µM
  growth inhibition: 37%
[5]; at 3.7 µM
  growth inhibition: 64%
[5]; at 11.0 µM
  growth inhibition: 97% (active)
[5]; at 33.0 µM
  growth inhibition: 99% (active)
[5]; at 100.0 µM
  growth inhibition: 96% (active)
[7]; at 1.2 µM
  growth inhibition: 7%
[7]; at 3.7 µM
  growth inhibition: 16%
[7]; at 11.0 µM
  growth inhibition: 40%
[7]; at 33.0 µM
  growth inhibition: 99% (active)
[7]; at 100.0 µM
  growth inhibition: 97% (active)
